# Measurements taken from PubChem BioAssay (Tox21).
# The source made the active and inactive calls. Calls come from the whole dose curve; as a rule, active = well fitted curve in the direction sought with a large enough effect in the repeat runs; inconclusive = weak or mixed curves; inactive = flat fitted curve, though single readings scatter.
# Assay: qHTS assay to test for compound auto fluorescence at 460 nm (blue) in HEK293 cell free culture (AID 720681)
# Conditions: cell-free medium, autofluorescence 405/460 nm (blue); series mostly up to 91.3 µM
# Excerpt: U.S. Tox21 Program National Center for Advancing Translational Sciences [NCATS] NIH Chemical Genomics Center [NCGC] U.S. Environmental Protection Agency [EPA] National Institutes of Environmental Health Sciences [NIEHS] National Toxicology Program [NTP] U.S. Food and Drug Administration [FDA] Tox21 Assay Overview: Compound auto fluorescence often interferes with screening of the compound library against various biological targets and signaling pathways. Some of these compounds may have fluorophoric properties. Such properties may interfere with the assay outputs resulting in false positives and/or negatives. To decrease such complications and ensure the compound activities are relevant in terms of biological response, the Tox21 10K compound library was screened for auto fluorescence. From the fluorophores used as reporter signals in our screening assays, the auto fluorescence equivalencies of compounds against three fluorophores have been evaluated: Triamterene, Fluorescein and Rose Bengal sodium for blue, green and red fluorescence, respectively. The fluorescence intensities were measured using Excitation/Emission wavelengths at 405/460nm, 485/535nm and 540/590nm for blue, green and red labels, respectively. This assay includes the blue fluorescence data.
# Tox21 Assay Protocol Summary: 5 uL of culture medium (DMEM containing 10% FBS) per well was dispensed into black wall/clear bottom 1536-well plates using a Multidrop Combi Dispenser (ThermoFisher Scientific, Waltham, MA). After 23 nL compound or DMSO vehicle was transferred into assay plate by a pintool work station (Kalypsys, San Diego, CA), fluorescence intensities in the assay plates were measured by an Envision (PerkinElmer, Shelton, CT) plate reader using three labels for measuring blue, green and red fluorescence at […] 460, 535 and 590nm respectively.
row,SMILES,outcome
1,CC(CCC(=O)O)(c1ccc(O)cc1)c1ccc(O)cc1,inactive
2,OCCO,inactive
3,O=C(c1ccccc1)c1ccc(O)cc1O,inactive
4,C=C(C)C(=O)OCCOC(=O)C(=C)C,inactive
5,CCCCC(CC)COCC1CO1 (stereo not given),inactive
6,CCCCc1oc2ccccc2c1C(=O)c1cc(I)c(OCCN(CC)CC)c(I)c1,inactive
7,Oc1ccc(O)cc1,inactive
8,Cc1cccc(C(=O)O)c1,inactive
9,c1ccc2c(c1)c1cccc3ccc4cccc2c4c31,inactive
10,C/C=C/C(=O)O,inactive
11,CN(C)CCN(Cc1cccs1)c1ccccn1,inactive
12,Clc1nc(Cl)c(Cl)c(Cl)c1Cl,inactive
13,COc1ccc(C(=O)CC(=O)c2ccc(C(C)(C)C)cc2)cc1,inactive
14,O=c1oc(=O)c2cc3c(=O)oc(=O)c3cc12,inactive
15,CC(C)=CCC/C(C)=C\CO,inactive
16,O=C(/C=C/c1ccccc1)OCc1ccccc1,inactive
17,C=CC(C)(CCC=C(C)C)OC(C)=O (stereo not given),inactive
18,CCCCOCCOCCOCCO,inactive
19,COc1cc([C@@H]2c3cc4c(cc3[C@H](O)[C@H]3COC(=O)[C@H]23)OCO4)cc(OC)c1OC,inactive
20,CC(C)Oc1ccc2c(=O)c(-c3ccccc3)coc2c1,inactive

row,SMILES,outcome
1,C=C(C)C1CC=C(C)CC1 (stereo not given),inactive
2,CCC(C)CO (stereo not given),inactive
3,COc1ccc(OC)c(C(O)CNC(=O)CN)c1 (stereo not given),inactive
4,O=C(c1ccccc1)c1ccccc1O,inactive
5,C[Si](C)(C)O[Si](C)(C)C,inactive
6,CC1=CCC(C(C)(C)O)CC1 (stereo not given),inactive
7,O=C(O)c1ccccc1Nc1cccc(C(F)(F)F)c1,inactive
8,CN(C)CCC=C1c2ccccc2CCc2ccccc21,inactive
9,Cc1ncc[nH]1,inactive
10,Nc1ccc(Cl)cc1Cl,inactive
11,COC(C)COC(C)COC(C)CO (stereo not given),inactive
12,Nc1ncn([C@@H]2O[C@H](CO)[C@@H](O)[C@H]2O)c(=O)n1,inactive
13,c1cc(-c2ccncc2)ccn1,inactive
14,Cc1cccc(N(C)C(=S)Oc2ccc3ccccc3c2)c1,inactive
15,Cc1c(OCC(F)(F)F)ccnc1CS(=O)c1nc2ccccc2[nH]1 (stereo not given),inactive
16,c1ccncc1,inactive
17,CC(=O)CC/C=C(\C)CCC=C(C)C,inactive
18,CCCCCCCCCCCO,inactive
19,CCCCCCCCCC(=O)OC,inactive
20,Cc1[nH]c(=O)c(C#N)cc1-c1ccncc1,inactive
